From PubChem BioAssay
Entries with a potency or affinity are not part of this list.

assay: inducers of Cryptococcus neoformans cell lysis, dose response, AK release luminescence, cherry-picks (AID 687000);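 also: luminescent detection of adenylate kinase leaking from lysed yeast; 0% = median neutral control signal and 100% = double that signal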; conditions: C. neoformans lysis, adenylate kinase release luminescence, 4 h, 100% = twice the neutral-control signal; series mostly up to 15 µM; lysis activity: at the top concentration;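 active = fitted dose curve reaches 40% lysis signal rise at or below the highest valid concentration tested for that sample; inconclusive = flat fit between 30% and 70%, or poor curve fit; inactive = signal falls, stays flat within 30%, or no crossing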

Lysis activity, inactive:
CCc1ccc(NC(=O)[C@H](C)NC(=O)C2CCN(C(=O)[C@@H](N)C(C)C)CC2)cc1 -1.92%
Cc1ccc(N(CC(=O)NCCSCc2ccco2)S(=O)(=O)c2ccc(F)cc2)cc1 -24.3%
CCCC(=O)Nc1ccc2c(c1)OC[C@@H](C)N(Cc1ccccn1)C[C@@H](C)[C@H](OC)CN(C)C2=O 9.99%
CCOC(=O)CNC(=O)CSc1ncnc2c1cnn2-c1ccccc1 2.25%
Cc1ccccc1-n1ncc2c(SCC(=O)N3c4ccccc4CC3C)ncnc21 (stereo not given) -8.51%
O=C(COc1ccccc1)NCc1ccccc1 -1.66%
O=C(NC(=S)Nc1ccccc1[N+](=O)[O-])c1ccccc1 -22.2%
CC(=O)c1ccc(OCC(=O)NCc2ccc(F)cc2)cc1 7.76%
CC12CC3CC(C)(C1)CC(C(=O)NC(=S)N1CCCCC1)(C3)C2 3.12%
COc1cccc(NC(=O)CN2CCN(S(=O)(=O)c3ccc(C(C)C)cc3)CC2)c1 -3.04%
Cc1cc(C(=O)Nc2cccc3c2O[C@@H](CN(C)S(=O)(=O)c2ccccc2)[C@@H](C)CN([C@@H](C)CO)C3=O)n(C)n1 1.55%
CCC(=O)Nc1ccc2c(c1)OC[C@H](C)N(C(=O)c1ccc(F)cc1)C[C@@H](C)[C@@H](OC)CN(C)C2=O 13.4%
O=C(COc1ccc2c(c1)CCC2)NCc1ccc(Cl)cc1 -2.48%
CC(NC(=O)COc1ccccc1-c1ccccc1)c1ccccc1 (stereo not given) -45.3%
Cc1ccc(N(C(=O)C2CCC(=O)N2)C2(C(=O)NC3CCCC3)CCCCC2)cc1 (stereo not given) 13.4%
CCC(C)N(C(=O)CSc1ncnc2c1cnn2-c1ccccc1)C1CCS(=O)(=O)C1 (stereo not given) 3.75%
C[C@@H]1CN([C@@H](C)CO)S(=O)(=O)c2ccc(C3=CCCC3)cc2O[C@@H]1CN(C)Cc1ccccc1F -14.3%
C[C@H]1CN([C@@H](C)CO)C(=O)c2cc(C#CC3(O)CCCC3)cnc2O[C@@H]1CN(C)Cc1cccnc1 -3.27%
CCC(=O)N1CCC1(C)C(=O)Nc1ccc(C)c(C)c1 (stereo not given) -17.3%
CC(C)NC(=O)Nc1ccc2c(c1)C(=O)N([C@H](C)CO)C[C@H](C)[C@H](CN(C)Cc1ccncc1)OCCCC[C@H](C)O2 46.6%
Cc1cccc(C)c1NC(=S)NN(Cc1ccccc1)c1ccccc1 5.54%
O=C(NC[C@@H]1[C@@H](c2ccccc2)[C@H](CO)N1C(=O)C1CCC1)NC1CCCC1 5.84%
CC(C)Sc1nc2ncnc(N)c2[nH]1 -8.78%
CC(C)CC#Cc1cnc2c(c1)C(=O)N([C@@H](C)CO)C[C@@H](C)[C@@H](CN(C)C(=O)c1cccc(F)c1)O2 -2.95%
COc1cccc(CNC(=O)COc2ccc(C(=O)c3ccccc3)cc2)c1 -44.2%
CCC(=O)N1[C@H](CN(C)C(C)=O)[C@@H](c2ccc(C3=CCCCC3)cc2)[C@@H]1CO -2.02%
CC(C)NC(=O)N(C)C[C@@H]1Oc2c(NC(=O)C3CCCCC3)cccc2C(=O)N([C@@H](C)CO)C[C@@H]1C 0.865%
CN1c2ccc(Br)cc2[C@@H]2[C@@H](CCN2C(=O)Cc2cccnc2)[C@@H]1CO 15.6%
COc1cc(NC(=O)CN2CCN(S(=O)(=O)c3ccc(C(C)C)cc3)CC2)cc(OC)c1 -11%
CNC(=O)CN(c1ccc(OC)cc1)S(=O)(=O)c1ccc(F)cc1 9.76%
Cc1cc(OCC(=O)N(C)Cc2ccccc2)cc(C)c1Cl -22%
Cc1cc(C)c(NC(=O)CN2CCN3CCCC3C2)c(C)c1 (stereo not given) 0.312%
Cc1ccc(C)c(NC(=O)C2(C)CCN2C(=O)C(C)C)c1 (stereo not given) -5.27%
CO[C@H]1CC[C@@H]2CCOc3c(C#N)cccc3C(=O)N(C)C[C@@H](OC)[C@@H](C)C(=O)N(C)C[C@@H]1O2 -4.88%
O=C(COc1ccccc1)NCc1ccc2c(c1)OCO2 -11.6%
CC(=O)N1[C@H](CO)[C@H](c2ccc(-c3ccccc3)cc2)[C@@H]1CNC(=O)C1CC1 -18.2%
CCCNC(=O)C[C@H]1CC[C@H]2[C@@H](COC[C@@H](O)CN2S(=O)(=O)c2ccc(Oc3ccccc3)cc2)O1 -4.43%
Cc1ccc(N2C(=O)CC(N3CCN(c4ccc(F)cc4)CC3)C2=O)c(C)c1 (stereo not given) -37.9%
CCC(=O)N1[C@H](CO)[C@H](c2ccc(-c3ccc(F)cc3)cc2)[C@@H]1CNC(C)=O 9.12% [at 16 µM]
O=C1CCC(C(=O)Nc2cccc3ccccc23)N1 (stereo not given) 1.56%
